# Screening data from PubChem BioAssay.
# D2 ag-1: human D2 receptor agonism in beta-arrestin assay; P14416; DiscoveRx PathHunter D2 beta-arrestin, luminescence, 90 min; 100% = 57 uM dopamine signal; activation, % (concentration not given with the values); 360,000 tested, 0.084% active; AID 624465; in the data active = activation above about 40%
# Target sequence (P14416 whole entry, looked up): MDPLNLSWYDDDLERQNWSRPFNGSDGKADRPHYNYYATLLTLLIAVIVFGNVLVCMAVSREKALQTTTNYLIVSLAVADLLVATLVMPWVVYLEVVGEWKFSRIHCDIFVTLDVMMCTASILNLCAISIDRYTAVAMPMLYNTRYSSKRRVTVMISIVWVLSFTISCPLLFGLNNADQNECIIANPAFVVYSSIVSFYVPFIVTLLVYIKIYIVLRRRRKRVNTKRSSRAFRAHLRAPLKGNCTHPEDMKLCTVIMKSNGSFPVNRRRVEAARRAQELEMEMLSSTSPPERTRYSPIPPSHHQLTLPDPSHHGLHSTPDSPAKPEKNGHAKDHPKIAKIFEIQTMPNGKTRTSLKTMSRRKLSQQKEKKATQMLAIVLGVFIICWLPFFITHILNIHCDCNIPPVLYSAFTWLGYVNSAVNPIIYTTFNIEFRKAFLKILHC
#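 Agonist mode: compounds alone added to overnight-plated D2 PathHunter cells for 90 min at 37 C, with 57 uM final dopamine (EC100) defining full response. Beta-arrestin recruitment detected by chemiluminescent reagent, read after 1 h at ambient temperature.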
# D2 PAM-1: D2 dopamine receptor (human) potentiation; P14416; HEK293 T-REx D2, calcium flux, EC20 dopamine potentiation; potentiation, % at 10 µM; 340,000 tested, 0.34% active;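 active = potentiation over 3 SD above the plate norm, cut at about 30% in these data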; also: 0% is about no effect
#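 Tetracycline-induced Hek293 Trex D2 cells, force-coupled to calcium, loaded with no-wash calcium dye. Compound added with 180 s kinetic read for agonism, then EC20 dopamine and a further 180 s read for potentiation.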
# D2 antag: antagonists of human D2 dopamine receptor. 340,000 tested, 2% active. P14416. HEK293 TREx D2 cells, calcium flux, dopamine EC80. inhibition, % at 10 µM. AID 485344; in the data active = inhibition above about 30%; inactive = below that, where a call was filed; also: 0% is about no effect
#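 Compounds are added to dye-loaded, induced HEK293 T-REx cells coupled to calcium release via D2; after a 3 min kinetic read an EC80 dopamine stimulus is given and fluorescence is recorded for 3 more min.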
# D2 PAM-2: positive allosteric modulators of human D2 dopamine receptor | P14416 | DiscoveRx D2 beta-arrestin cells, luminescence, 90 min; 100% = 57 uM dopamine signal | potentiation, % (no concentration beside the values) | 360,000 tested, 0.23% active | AID 624464; in the data active = potentiation above about 50%
#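 PathHunter beta-arrestin assay in DiscoveRx D2 cells. Compounds were added with an EC20 of dopamine (50 nM final) for 90 min at 37 deg C. Luminescence was read 1 h after detection reagent, with 57 uM dopamine as the EC100 control.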
# D2 ag-2: agonists of human D2 dopamine receptor. AID 485358. P14416. HEK293 T-REx D2 cells, calcium flux agonist mode. 340,000 tested, 0.53% active. activation, % at 2 µM;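 active = activation over 3 SD above normal in the single-dose calcium agonist read, cut at about 30% in these data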; also: 0% is about no effect
#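 Tetracycline-induced HEK293 T-REx cells with force-coupled D2 receptor, plated overnight at 30 C, loaded with no-wash calcium dye. After a 10 s baseline, compound was pin-added and calcium flux read kinetically for 180 s; calcium rises flagged agonists.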
# Active calls of the source: *; ? = inconclusive; nt = no result given. A selection: hits, their analogues and other compounds. The true share with any hit is near 2.4%.
SMILES,D2 ag-1,D2 PAM-1,D2 antag,D2 PAM-2,D2 ag-2
COc1cc(C2c3c(-c4ccccc4)n[nH]c3C(=O)N2c2ccccc2)ccc1O (configuration not stated),3,25,-5,52*,0
COc1ccccc1N1CCN(CC(=O)c2c[nH]c3ccccc23)CC1,0,-25,63*,-17,-1
C/C(=N\OC(=O)Nc1ccc(Cl)cc1)c1ccc(F)c(F)c1,11,-26,41*,-17,-1
CCOC(=O)Cc1ccc(NC(=O)n2ncc3cc(Cl)ccc32)cc1,nt,3,nt,nt,2
COc1ccccc1N1CCN(C2CCCN(S(=O)(=O)c3cccc(Cl)c3)C2)CC1 (configuration not stated),-3,-27,53*,-49,-1
Cc1cccc(C(=O)NC2CC3CCCC(C2)N3Cc2ccccc2)c1 (configuration not stated),-4,-18,81*,-10,0
Cc1ccc(C(=O)Nc2c(C)nc3ccccn3c2=O)cc1,nt,-4,nt,nt,1
CCCn1c(CCc2ccccc2)nnc1SCC(=O)N1CCCC1,-2,0,-3,-12,1
C(=N\Nc1nc(-c2ccccc2)cs1)/c1cccs1,13,5,-11,63*,-1
O=C(Cc1cccs1)Nc1ccc(NC(=O)c2ccco2)cc1,2,-11,31*,1,0
O=C(CSc1nnc(C2CC2)n1Cc1ccccc1)c1ccc(S(=O)(=O)N2CCOCC2)cc1,1,10,46*,6,-3
CN1CCN(CC/C=C2/c3ccccc3Sc3ccc(S(=O)(=O)N(C)C)cc32)CC1,-3,-23,80*,-35,1
c1cc2c3c(cccc3c1)NC(c1ccc3c(c1)OCO3)N2,44*,-9,-16,3,2
Cc1c(NS(=O)(=O)c2ccccc2)cc(Cl)c(O)c1C,?,nt,-6,62*,3
CN1CCN(CCCNC(=O)CN2C(=O)COc3ccccc32)CC1,-7,-2,-7,0,0
COCC1CCCN(Cc2cn(-c3ccccc3F)nc2-c2cc(C)sc2C)C1 (configuration not stated),-4,-17,41*,-19,2
CS(=O)(=O)N1CCC(C(=O)Nc2ccc(OCc3ccccc3)cc2)CC1,-1,8,45*,-1,1
CCCN1CCC(=O)N([C@H](CN=[N+]=[N-])Cc2ccccc2)CC1,-3,6,38*,-13,0
CC(C)C[C@@H](C(=O)NC1CCN(Cc2ccccc2)CC1)N1C(=O)N2CCc3c([nH]c4ccccc34)[C@@]2(C)C1=O,-8,-15,31*,-83,1
CC(=O)c1ccc(NC(=O)C[n+]2cccc(C)c2)cc1,-2,8,37*,-3,0
COc1ccc(NS(=O)(=O)c2c(C)cc(C)cc2C)cc1,-1,-5,34*,11,1
CCOC(=O)C1CCC(CN(Cc2ccc(Cl)cc2)S(=O)(=O)c2ccc(F)c(C(=O)Nc3cccc(F)c3)c2)CC1 (configuration not stated),nt,3,nt,nt,0
Cn1c(CC(=O)NNC(=O)c2ccc(F)cc2Cl)nc2ccccc21,-2,7,3,-2,0
Cc1cccc2cc(CN(Cc3cccs3)C3(c4nnnn4C4CCCC4)CCCC3)c(=O)[nH]c12,-2,7,77*,-5,1
C1=C(c2ccccc2)CCN(c2ncnc3nc[nH]c23)C1,2,4,-13,-3,0
SMILES,D2 ag-1,D2 PAM-1,D2 antag,D2 PAM-2,D2 ag-2
CCC(=O)N1CCc2cc(S(=O)(=O)NCCC(=O)Nc3ccc(CC)cc3)ccc21,nt,-11,nt,nt,-1
CN(CC(=O)Nc1ccccc1C(F)(F)F)C(=O)c1ccccc1Sc1ccccc1C#N,3,5,-7,-3,0
Cc1ccccc1NC(=O)Cc1nnc(NC(=O)Nc2ccccc2F)s1,3,4,14,-8,1
O=C(Nc1nnc(C(F)(F)F)s1)c1ccc(Br)s1,-10,-18,35*,-6,19
CCNC(=O)CC1C(=O)N(CC)C(=S)N1NC(=O)c1ccc(Cl)cc1 (configuration not stated),-2,2,-8,-8,0
O=C(NCc1nnc(SCC(=O)N2CCCC2)o1)c1c(F)cccc1F,-3,-8,32*,16,2
COc1c(C)cc(Br)cc1C(=O)Nc1ccccc1C,-9,-3,8,-5,-2
CC(=O)N1CCc2c(sc3c2c(=O)n(Cc2ccccc2)c(=O)n3Cc2ccccc2Cl)C1,nt,2,nt,nt,0
O=C(COC(=O)c1ccc([N+](=O)[O-])o1)NC1CCCC1,8,nt,nt,14,nt
COC(=O)c1ccc(C(=O)NC(=S)Nc2nc3c(s2)CCCC3)cc1,-1,nt,nt,10,nt
CN1C(=O)c2ccccc2Sc2ccc(NC(=O)COc3ccc(Cl)cc3)cc21,nt,-1,nt,nt,nt
COc1cccc2sc(N3CCN(C(=O)c4ccc([N+](=O)[O-])o4)CC3)nc12,10,-8,-2,21,1
COc1ccc(NC(=O)c2cc3ccc(O)cc3o/c2=N\O)cc1,3,0,-4,1,0
O=C(NCCc1ccccc1)C1COc2ccccc2O1 (configuration not stated),2,-4,-5,-8,0
Cc1nn(CC(C)C(=O)N2CCN(S(=O)(=O)c3ccc(Cl)cc3)CC2)c(C)c1C (configuration not stated),-4,-16,32*,-3,2
COc1ccc(CNC(=O)CCc2c(C)c3cc4c(C)coc4cc3oc2=O)cc1,nt,-7,nt,nt,-1
COc1cccc2c1[C@@H]1CN(CCCCn3c(=O)[nH]c4c(sc5ncc(-c6ccccc6)nc54)c3=O)C[C@@H]1CO2,-5,-19,56*,-35,2
O=S(=O)(c1ccc(F)cc1)N1CCC(N2CCCCCC2)CC1,-2,-8,42*,-13,14
COc1ccc(OCC(=O)Nc2nnc3n2CCS3)cc1,nt,9,nt,nt,1
CCOc1ccc(C(=O)NC2CC3CCCC(C2)N3Cc2ccccc2)cc1 (configuration not stated),-5,nt,nt,-16,nt
CN(CCN1CCc2ccccc2C1)Cc1nc(-c2ccc3c(c2)OCO3)no1,4,-22,44*,-15,0
COc1ccc(CCn2nc(C)c([N+](=O)[O-])c2C)cc1,2,-16,32*,-6,-1
